The text below walks through data of PubChem BioAssay (NCATS).

Experiment [1] is described as follows: qHTS assay for environmental chemicals that activate the Aryl hydrocarbon Receptor (AhR) signaling pathway (AID 651777). Further: nearly all actives have a fitted effect of over 15% in size. Further: potency means the concentration at half of the fitted maximal effect. On activation: % of control where 0% means no effect. Conditions: 1A2-DRE human hepatoma cells, luciferase, 24 h; activation: stronger effect = higher value. In short, it runs like this: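 Concentration–response screening used 1,200 1A2-DRE cells per well, 24 hr compound exposure (37 C, 5% CO2), and One-Glo luminescence as the AhR-driven CYP1A2 reporter signal.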

For experiment [2], the target named is Peroxisome proliferator-activated receptor alpha (Homo sapiens) (UniProt Q07869). As to the kind of experiment: qHTS assay for small molecule agonists of the peroxisome proliferator-activated receptor alpha (PPARalpha) signaling pathway (AID 651778). Further: % of control where 0% means no effect. To be noted: PathHunter PPARalpha complementation, chemiluminescence, 6 h; stronger effect = higher value. In short, it runs like this: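 Enzyme-fragment complementation assay in which ligand-bound PPARalpha translocates and forms an active enzyme that generates chemiluminescence. Cells were plated overnight, exposed to compound for 6 hr at 37 C, and then given detection reagent for 60 min at room temperature.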

For experiment [3], the target named is Nuclear receptor ROR-gamma (Homo sapiens) (UniProt P51449). The experiment can be described thus: qHTS assay for small molecule antagonists of the retinoid-related orphan receptor gamma (ROR-gamma) signaling pathway (AID 651802). Further: nearly all actives have a fitted effect of over 60% in size. Further: potency means the concentration at half of the fitted maximal effect. In short, it runs like this:
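Antagonism is scored as a fall in luminescence from a RORE-luciferase reporter in CHO cells expressing ROR under a TET-inducible promoter, measured 16hr after doxycycline induction in the presence of compound.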

A short description of experiment [4]: qHTS assay for small molecule agonists of the antioxidant response element (ARE) signaling pathway measured by Nrf2-dependant transcriptional activity (AID 720636; active means well fitted curve in the direction sought with a large enough effect in the repeat runs; an effect the other way counts as inactive or inconclusive; further: % of control where 0% means no effect). Summed up:
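Attachment 6 hr at 37 C, then compound versus DMSO vehicle for 16 hr in ARE-luc HepG2 cells (1% dialyzed FBS); luminescence recorded 30 min after ONE-Glo addition at room temperature.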

Experiment [5] can be described thus: qHTS assay for small molecule antagonists of the retinoid-related orphan receptor gamma (ROR-gamma) signaling pathway - cell viability counter screen (AID 720652; active means well fitted curve in the direction sought with a large enough effect in the repeat runs; an effect the other way counts as inactive or inconclusive;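 further: series mostly up to about 92 µM; compound exposure lasted 16 hr before ATP read; on the % scale 0 is the no-effect control and ±100 the full control effect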). In short, it runs like this: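 Cytotoxicity is quantified via intracellular ATP (CellTiter-Glo luminescence) in doxycycline-induced CHO ROR response element-luciferase reporter cells treated with compound for 16 hr at 37 C, 5% CO2.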

Experiment [6] is described as follows: qHTS assay for small molecule agonists of the antioxidant response element (ARE) signaling pathway measured by Nrf2-dependant transcriptional activity - cell viability counter screen (AID 720653; active means well fitted curve in the direction sought with a large enough effect in the repeat runs; an effect the other way counts as inactive or inconclusive; further: on the % scale 0 is the no-effect control and ±100 the full control effect). Conditions: ARE-bla HepG2 viability, CellTiter-Glo ATP luminescence, 16 h; stronger effect = lower value. In short, it runs like this:
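ARE-bla HepG2 cells treated with compounds for 16 h at 37C; this counter screen measures viability as intracellular ATP by CellTiter-Glo luminescence after 30 min at room temperature.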

A short description of experiment [7]: qHTS for compounds that reverse cellular toxicity of Amyloid beta (A-beta) peptide in yeast: LOPAC Validation Assay (AID 720559).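 Further: plate controls were DMSO for no effect and equimolar ferric chloride plus clioquinol rescue for full effect.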 In short, it runs like this: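 OD600 growth readout after 48 hr at 30 C; A-beta-toxic yeast plus pinned compounds in medium. Normalization: DMSO = negative, equimolar FeCl3 + clioquinol = positive.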
Experiment [8] can be described thus: qHTS for Activators of Parkin Expression: LOPAC Validation Assay (NLuc Reporter) (AID 720572;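 further: 0% = DMSO and 100% = positive control compound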). Summed up: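 Neuronal cells with a Parkin promoter-driven FLuc/NLuc coincidence reporter were treated 24 h at 37 C in 7-point dose response (LOPAC). NLuc luminescence read after FLuc; signals normalized to DMSO and positive control (100%).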

Several values for one entry are separate records, joined by “and”; a condition that tells them apart may be missing. Identical values can stand only once. A number with no mark means an inactive call. Inconclusive results are not listed. Activity calls are given as the source filed them. Unless noted, the call rests on the fitted dose curve; in most records, active means well fitted curve in the direction sought with a large enough effect; inconclusive means small, poorly fitted or top-dose-only effect, or another doubt; inactive means no such curve, though single readings can be large; an effect the other way counts as inactive or inconclusive.

Peroxisome proliferator-activated receptor alpha (Homo sapiens), sequence (Q07869 whole entry, looked up, the tested form may be a part): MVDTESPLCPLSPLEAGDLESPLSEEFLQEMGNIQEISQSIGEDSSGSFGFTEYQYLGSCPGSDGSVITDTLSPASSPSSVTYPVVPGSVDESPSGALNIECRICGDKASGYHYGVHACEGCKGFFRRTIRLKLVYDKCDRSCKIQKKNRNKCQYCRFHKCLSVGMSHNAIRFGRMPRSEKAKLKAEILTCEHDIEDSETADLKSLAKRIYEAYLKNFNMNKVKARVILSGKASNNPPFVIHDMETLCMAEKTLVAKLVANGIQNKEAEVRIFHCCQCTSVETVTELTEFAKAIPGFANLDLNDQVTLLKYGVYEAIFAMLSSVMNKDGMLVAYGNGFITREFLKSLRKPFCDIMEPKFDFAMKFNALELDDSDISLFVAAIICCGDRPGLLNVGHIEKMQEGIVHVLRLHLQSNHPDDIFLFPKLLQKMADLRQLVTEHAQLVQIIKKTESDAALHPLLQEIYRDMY
Nuclear receptor ROR-gamma (Homo sapiens), sequence (P51449 whole entry, looked up): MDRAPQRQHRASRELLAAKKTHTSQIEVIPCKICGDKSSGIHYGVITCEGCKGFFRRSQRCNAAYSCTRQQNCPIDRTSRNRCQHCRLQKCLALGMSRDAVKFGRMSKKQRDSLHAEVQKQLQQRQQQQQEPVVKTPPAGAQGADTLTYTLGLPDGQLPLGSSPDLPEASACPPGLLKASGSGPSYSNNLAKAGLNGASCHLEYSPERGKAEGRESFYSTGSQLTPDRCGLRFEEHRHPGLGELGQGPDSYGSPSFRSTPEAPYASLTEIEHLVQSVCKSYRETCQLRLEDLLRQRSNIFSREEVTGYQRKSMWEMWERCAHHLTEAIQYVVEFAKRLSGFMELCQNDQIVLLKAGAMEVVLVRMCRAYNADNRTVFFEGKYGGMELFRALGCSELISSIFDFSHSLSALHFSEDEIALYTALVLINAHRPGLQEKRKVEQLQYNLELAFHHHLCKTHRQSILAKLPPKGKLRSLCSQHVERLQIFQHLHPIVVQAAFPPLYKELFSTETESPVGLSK

On to `CC1=CC(=O)NS(=O)(=O)O1`, for which, in experiment [1], the activation was -1.78% and 1.57%. The max response is -1.04% and -0.299% in experiment [2]; 6.07% and 6.81% in experiment [6]. Moreover, the Potency result in experiment [3] and in experiment [4] was “inactive” throughout. In addition, in experiment [5], the outcome was inactive.

For the molecule `COC(=O)c1ccccc1O`, in experiment [1], the activation was 0.888% and 1.53%. The max response was -2.75% and -2.44% in experiment [2]; 1.24% and 5.57% in experiment [6]. Moreover, the Potency result in experiment [3] and in experiment [4] was “inactive” throughout. Moreover, the result in experiment [5] was inactive.

In the case of `c1ccc2ccccc2c1`, the activation in experiment [1] was 0.0968% and 0.369%. Besides, the max response in experiment [2] is -3.91% and 0.0956%; in experiment [6], 1.06% and 1.45%. Also, the Potency entry in experiment [3] and in experiment [4] was “inactive” each time. Also, the molecule was called inactive in experiment [5].

In the case of `Oc1ccc(/C=C/c2cc(O)cc(O)c2)cc1`, the Potency in experiment [1] is 25.1 µM (active). Moreover, the max response in experiment [2] was -3.92% and -4.52%; in experiment [6], 7.43% and -3.23%. In experiment [3], the Potency result is “inactive”. The result in experiment [7], in experiment [8] and in experiment [5] was inactive.

Take `Oc1cccc(O)c1O`: the activation in experiment [1] was -0.8%. The max response was 0.0177% in experiment [2] and -24.8% in experiment [6]. Moreover, the Potency entry in experiment [3] and in experiment [4] was “inactive” throughout. In experiment [5], the call was inactive.

Turning to `CC/C=C\C/C=C\C/C=C\CCCCCCCC(=O)O`, the activation in experiment [1] was 0.211%. Moreover, the results for the max response in experiment [2] and in experiment [6] were 20% and -3.01%, respectively. Moreover, the Potency result in experiment [3] is “inactive”. Moreover, the outcome in experiment [5] was inactive.

Take `OC[C@H]1O[C@@H]2O[C@H]3[C@H](O)[C@@H](O)[C@@H](O[C@H]4[C@H](O)[C@@H](O)[C@@H](O[C@H]5[C@H](O)[C@@H](O)[C@@H](O[C@H]6[C@H](O)[C@@H](O)[C@@H](O[C@H]7[C@H](O)[C@@H](O)[C@@H](O[C@H]1[C@H](O)[C@H]2O)O[C@@H]7CO)O[C@@H]6CO)O[C@@H]5CO)O[C@@H]4CO)O[C@@H]3CO`: the activation in experiment [1] was 1.89% and -0.569%. In addition, the max response in experiment [2] is -0.429% and -5.48%; in experiment [6], -2.78% and 5.87%. Moreover, the Potency result in experiment [3] and in experiment [4] was “inactive” throughout. The outcome in experiment [5] was inactive.

In the case of `CO`, the activation in experiment [1] was -0.288%. For the same molecule, the values for the max response in experiment [2] and in experiment [6] were -6.03% and -2.74%, respectively. The Potency entry in experiment [3] and in experiment [4] was “inactive” each time. For the same molecule, in experiment [5], the outcome was inactive.

As for `CC(C)O`, in experiment [1], the activation is 2.92%. The max response was -0.168% in experiment [2] and 2% in experiment [6]. The Potency result in experiment [3] and in experiment [4] was “inactive” in each case. Moreover, the call in experiment [5] was inactive.

With `OCl`, the activation in experiment [1] is 0.267%. Also, the max response in experiment [2] is -2.41%; in experiment [6] it was -6.58%. Further, the Potency entry in experiment [3] and in experiment [4] was “inactive” each time. Also, the molecule was classed as inactive in experiment [5].

With `NCCN`, the activation in experiment [1] was -1.15%. The max response was -6.55% in experiment [2] and -3.91% in experiment [6]. Also, the Potency entry in experiment [3] and in experiment [4] was “inactive” each time. In addition, in experiment [5], the outcome was inactive.

Turning to `Nc1ncnc2c1ncn2[C@H]1CC[C@@H](CO)O1`, the activation in experiment [1] was 3.83% and -0.699%. For the same molecule, the max response in experiment [2] is -1.88% and -2.98%; in experiment [6], -18.5% and 2.96%. In addition, the Potency entry in experiment [3] and in experiment [4] was “inactive” each time. In addition, the result in experiment [5] was inactive.

Consider `C[C@H]1O[C@@H](O[C@H]2[C@@H](O)C[C@H](O[C@H]3[C@@H](O)C[C@H](O[C@H]4CC[C@@]5(C)[C@H](CC[C@@H]6[C@@H]5C[C@@H](O)[C@]5(C)[C@@H](C7=CC(=O)OC7)CC[C@]65O)C4)O[C@@H]3C)O[C@@H]2C)C[C@H](O)[C@@H]1O`, for which the activation in experiment [1] was 2.26% and 1.31%. Further, the max response in experiment [2] was 3.82% and -3.75%. Further, the Potency in experiment [3] was 9.44 µM (active). Moreover, in experiment [4], the Potency result was “inactive”.

Regarding `OB(O)O`, in experiment [1], the activation was 0.198% and -2.21%. The max response is -2.01% and 0.448% in experiment [2]; -7.44% and 3.96% in experiment [6]. For the same molecule, the Potency entry in experiment [3] and in experiment [4] was “inactive” each time. For the same molecule, the result in experiment [5] was inactive.

With `CC1=CCC2CC1C2(C)C` (stereo unspecified), the activation in experiment [1] is 1.2%. Also, the max response was -6.44% in experiment [2] and -2.11% in experiment [6]. In addition, the Potency result in experiment [3] and in experiment [4] was “inactive” throughout. In addition, the result in experiment [5] was inactive.

With `O=P(O)(O)O`, the activation in experiment [1] is -1.09%. The results for the max response in experiment [2] and in experiment [6] were -4.49% and -2%, respectively. Moreover, the Potency result in experiment [3] and in experiment [4] was “inactive” in each case. Moreover, the molecule was called inactive in experiment [5].

As for `C[C@H](CCC(=O)O)[C@H]1CC[C@H]2[C@@H]3[C@H](O)C[C@@H]4C[C@H](O)CC[C@]4(C)[C@H]3C[C@H](O)[C@]12C`, the activation in experiment [1] is -1.36%. For the same molecule, the max response is 0.161% in experiment [2] and 1.94% in experiment [6]. In addition, the Potency result in experiment [3] and in experiment [4] was “inactive” throughout. Moreover, the result in experiment [5] was inactive.

As for `OCc1ccccc1`, the activation in experiment [1] was 0.173%. Further, the max response is 2.92% in experiment [2] and -4.76% in experiment [6]. The Potency result in experiment [3] and in experiment [4] was “inactive” in each case. Moreover, the outcome in experiment [5] was inactive.

On to `CC(C)(C)CC(C)(C)c1ccc(OCCO)cc1`, for which the activation in experiment [1] was 2.97%. Further, the max response is 20.4% in experiment [2] and -18% in experiment [6]. Besides, the Potency in experiment [3] was 42.2 µM (active). The Potency result in experiment [4] is “inactive”.
